# Screens (PubChem BioAssay)
# USP1-UAF1 inh – Inhibitors of USP1/UAF1: Primary Screen | Ubiquitin carboxyl-terminal hydrolase 1 (Homo sapiens), O94782 | recombinant USP1/UAF1, Ub-Rhodamine cleavage fluorescence | Potency, µM (top dose mostly 57.1 µM), for inactives: at the highest dose activity change, negative = inhibition, usual class: inhibitors | 390,000 tested, 0.23% active; also: potency is read from the fitted curve at half-maximal effect; nearly all actives have a fitted effect of over 60% in size
#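 In this screen, compounds sit with the deubiquitinase complex (1nM) for 15 min at room temperature before Ub-Rho is added at 150nM final. Fluorescence rise is then followed for 6 reads every 60 seconds.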
# WRN helicase inh – qHTS for Inhibitors of WRN Helicase | 360,000 tested, 0.46% active | WRN helicase unwinding, fluorescent forked duplex, kinetic | Bifunctional 3'-5' exonuclease/ATP-dependent helicase WRN (Homo sapiens), Q14191 | Potency, µM (series often up to 114 µM), inactives show top-dose activity change, negative = inhibition, actives largely listed as inhibitors | AID 651768, 2012; also: potency is read from the fitted curve at half-maximal effect; nearly all actives have a fitted effect of over 55% in size
#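 Kinetic red-fluorescence monitoring (525/598 nm) tracks WRN helicase activity after 100 nM fluorophore-quencher forked duplex and 2 mM ATP are added to 20 nM enzyme pretreated 15 min at room temperature with compound.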
# USP2a block – qHTS Assay for Inhibitors of Ubiquitin-specific Protease USP2a Using CHOP2 as the Reporter. Ubiquitin carboxyl-terminal hydrolase 2 (Homo sapiens), O75604. USP2 core, Ub-CHOP2 coupled fluorogenic reporter, 485/531. Potency, µM (highest dose often 38.3 µM), for the others: top-dose activity change, negative = inhibition, actives largely listed as inhibitors. 330,000 tested, 0.01% active. AID 463254, 2010;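 also: potency is read from the fitted curve at half-maximal effect; plate controls were DMSO wells for no effect and full inhibition by NEM control for full effect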
#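 USP2 core (10nM final) preincubated 30min RT with compound in 20mM Tris-HCl pH 8.0, 2mM CaCl2, 2mM beta-mercaptoethanol, 0.05% CHAPS; 25nM Ub-CHOP2 plus 25nM reporter substrate added, fluorescence (Ex485/Em531) read after 60min.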
# PI5P4K alpha inh – qHTS for Inhibitors of phosphatidylinositol 5-phosphate 4-kinase (PI5P4K). max response, %. 330,000 tested, 1.2% active. PI5P4Kalpha enzyme, ADP-Glo luminescence, 60 min; hits give low values; active = max response of -50% or lower; inconclusive = between -30% and -50%; inactive = -30% or higher; also: value at the top dose of about 77 µM
# Target sequence (P48426 whole entry, looked up): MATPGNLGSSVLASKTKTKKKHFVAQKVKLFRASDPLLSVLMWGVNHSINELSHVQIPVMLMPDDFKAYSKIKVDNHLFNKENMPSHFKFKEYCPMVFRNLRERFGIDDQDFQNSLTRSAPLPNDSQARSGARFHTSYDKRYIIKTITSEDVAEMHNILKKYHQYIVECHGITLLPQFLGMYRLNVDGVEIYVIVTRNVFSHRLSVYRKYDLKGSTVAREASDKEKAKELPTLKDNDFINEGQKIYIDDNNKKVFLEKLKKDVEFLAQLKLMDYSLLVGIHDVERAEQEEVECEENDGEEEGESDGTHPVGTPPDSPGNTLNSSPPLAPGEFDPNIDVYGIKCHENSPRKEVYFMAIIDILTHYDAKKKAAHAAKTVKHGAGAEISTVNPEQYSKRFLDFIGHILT
#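 Controls without substrate or without enzyme flank wells where PI5P4Kalpha converts substrate using 5 microM ATP (final). Incubation lasts 60 minutes at room temperature; ADP formed is read by ADP-Glo luminescence.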
# PLK1 PBD inh – qHTS for Inhibitors of PLK1-PDB (polo-like kinase 1 - polo-box domain): Primary Screen; Plk1 PBD binding of FITC phosphopeptide, fluorescence polarization; Potency, µM, for inactives: max response, negative = inhibition, usual class: inhibitors; Serine/threonine-protein kinase PLK1 (Homo sapiens), P53350; AID 720504, 2013; 360,000 tested, 2.8% active; also: potency is read from the fitted curve at half-maximal effect; series mostly up to about 57 µM; nearly all actives have a fitted effect of over 65% in size
# * hit, by the source's call; i = inactive; ? = inconclusive; · = no result given; [ ] = another dose, or the depositor's remark. The list is not random: actives were taken first. Their share in the collection is about 3.3%. Unless noted, calls follow the shape of the dose curve; as a rule, active = well fitted curve in the direction sought with a large enough effect; inconclusive = small, poorly fitted or top-dose-only effect, or another doubt; inactive = no such curve, though single readings can be large; an effect the other way counts as inactive or inconclusive. Unless noted, % is scaled to controls: 0 for no effect and ±100 for the full control effect.
SMILES,USP1-UAF1 inh,WRN helicase inh,USP2a block,PI5P4K alpha inh,PLK1 PBD inh
Cc1ccc(C)n1-c1sccc1C(=O)O,?,3.2µM*,3%,-83*,3.8µM*
CCOc1ccc(NC(=O)CSc2nnc(-c3ccc(C)cc3)c(-c3ccc(C)cc3)n2)cc1,-18%,·,·,·,·
COc1ccc(OC)c(-c2csc(-c3c(N)c(C(=O)c4ccc(Cl)cc4)n4ccccc34)n2)c1,-25%,·,·,·,·
CN(C(=O)CSc1nc2c(c(=O)[nH]1)CCCC2)C1CCCCC1,-15%,-4%,1%,·,27µM*
Cc1c(Cc2ccc3c(c2)OCO3)sc(NC(=O)C2CC2)c1C(N)=O,-18%,-27%,3%,-22,3.8µM*
CC(C)CSC1=NSC2=NC(=O)/C(=C\c3coc4ccccc4c3=O)C(=N)N12,4.5µM*,?,?,?,17µM*
CCc1cccc(NC(=O)Cn2cc(C(=O)c3ccncc3)c(=O)c3cc(C)c(C)cc32)c1,-10%,·,·,·,·
CC1(C)CC(=O)C2=C(C1)NCN(Cc1ccc3c(c1)OCO3)C2,-15%,13%,0%,-18,27µM*
COc1ccc(C(=O)Nc2ccc([N+](=O)[O-])cn2)cc1OC,-3%,-19%[57.1 µM],1%,?,1%
C#CCNC(=O)c1cc(-c2ccccc2)sc1N,·,-13%,·,?,-9%
CCOC(=O)C1CCN(S(=O)(=O)c2ccc(CC)cc2)CC1,-20%,-23%,3%,-27,8.4µM*
O=C(O)CCCC(=O)Nc1ccn(-c2ccccc2)n1,1%,23%,1%,-27,11µM*
Cc1ccc(-n2nc(C(=O)N3CCN(c4cc(Cl)ccc4C)CC3)c3c4ccccc4n(C)c3c2=O)cc1,12%,·,·,·,·
CCOc1ccc(CNn2cnnc2)cc1,-19%,2%,-1%,-4,27µM*
CCOc1ccccc1Nc1nnc(-c2cc3cc(Cl)ccc3oc2=O)s1,-5%,·,·,·,·
COc1cc(/C=C/C(=O)OCC(=O)Nc2ccc(C)c(S(=O)(=O)N3CCCCC3)c2)ccc1O,-8%,-15%,-11%,-29,7.5µM*
CCOC(=O)c1ccc(NC(=O)CC2Nc3ccccc3NC2=O)cc1 (stereo not given),-9%,·,·,·,·
O=C(Oc1csc(=S)n1C(=O)c1ccccc1)c1ccccc1,-18%,-52%,-2%,-75*,3µM*
COc1ccccc1N1CCN(C(=O)c2ccc(Cl)c(S(=O)(=O)NCc3ccco3)c2)CC1,-6%,-9%,9%,2,1%
CC1CCN(c2ccc3c(c2)S(=O)(=O)c2cccc(C(=O)NCc4ccc(F)cc4)c2C3=O)CC1,?,14%,2%,10,84µM*
CCn1cc(C(=O)N2CCCC2)c(=O)c2cc(S(=O)(=O)N(C)C)ccc21,2%,-14%,2%,-3,-9%
O/N=C/c1cc(Br)ccc1OCc1ccc(F)cc1,-16%,-6%,·,-1,-25%
CC(C)c1ccc(/C=C/C2=NNC(=O)CC2)cc1,3%,-2%[57.1 µM],2%,-18,9.5µM*
CCC(=O)Nc1ccc2nc3c(=O)n(C)c(=O)n(C)c3nc2c1,11%,·,·,·,·
Cc1nn(CCCC(=O)Nc2sc3c(c2C#N)CCC3)c(C)c1[N+](=O)[O-],-11%,-8%,1%,·,30µM*
SMILES,USP1-UAF1 inh,WRN helicase inh,USP2a block,PI5P4K alpha inh,PLK1 PBD inh
c1ccc2c(NCCc3c[nH]c4ccccc34)c3ccccc3nc2c1,-23%,25µM*,-1%,-8,-5%
COC(=O)c1cc2oc3ccccc3c2n1CC(=O)Nc1ccc(C)cc1Cl,-11%,·,·,·,·
CCOC(=O)c1c(C)[nH]c(C(=O)COC(=O)CNC(=O)c2ccc(Br)cc2)c1C,-18%,-1%,2%,-3,4%
CCOc1ccc(CCNC(=O)CCn2c(=O)c3cccn3c3ccc(F)cc32)cc1OCC,11%,·,·,·,·
O=C(ONC1=NCCCCC1)c1cccc([N+](=O)[O-])c1,?,-22%[57.1 µM],0%,-4,-9%
C=CCOc1ccc(/C=C2\SC(=S)N(NS(=O)(=O)c3ccccc3)C2=O)cc1,-12%,-5%[11.6 µM],-1%,-56*,21µM*
C=CCn1c(SCc2ccc(F)cc2)nc2c1c(=O)[nH]c(=O)n2C,?,4%,2%,-2,-24%
O=C(Cc1ccc(NC(=O)N2CCSc3ncccc32)cc1)NCc1ccccc1,-27%,·,·,·,·
COC(=O)C1=C(O)/C(=C\c2ccc(CNS(=O)(=O)c3ccc(Cl)cc3)o2)N=C1C,-8%,?,5%,-21,-16%
O=C(Cn1nc(Cc2ccncc2)c2ccccc2c1=O)N1CCc2ccccc2C1,28µM*,5%,0%,0,-2%
CC(=O)Nc1cccc(Oc2nc(C)cc(C)c2C#N)c1,-10%,0%,3%,-17,24µM*
O=C(O)c1ccc(CCCc2ccccc2)cc1,?,-1%,·,1,-9%
NS(=O)(=O)c1ccc(N2CCCC2=O)c([N+](=O)[O-])c1,0%,-3%,1%,-1,-12%
COc1ccc(Cn2c(O)c(/C=N/NC(=O)c3cccnc3)c3ccccc3c2=O)cc1,32µM*,?,1%,50,9%
Cc1ccc(CC(=O)NCc2ccc(Cl)cc2)cc1,-21%,5%,4%,-20,15µM*
CCc1ccc(NC(=O)C(=O)NCCc2sc(-c3ccc(C)cc3)nc2C)cc1,-22%,·,·,·,·
O=c1[nH]c(/C=C/c2ccccc2)c([N+](=O)[O-])c(=O)[nH]1,-34%,-26%,0%,-76*,-21%
Cc1cc(NC(=O)CN2CCCCCCC2)no1,-26%,-7%,2%,·,-4%
N#C/C(=C/c1ccco1)C(N)=S,-18%,-36%,1%,-59*,-22%
COc1ccc(CCCc2n[nH]c(=S)o2)cc1,-18%,1%[57.1 µM],-2%,-21,-3%
CCN(CC)S(=O)(=O)c1ccc2oc(C(=O)NC(C)C)c(C)c2c1,-8%,-2%,2%,-2,27µM*
C=CCN1c2ccccc2[C@]23C[C@@H](C(=O)OC)N(C(=O)c4ccc(Br)cc4)C2=NC(C(=O)OC)=C(C(=O)OC)[C@H]13,-3%,-2%,-8%,-3,-15%
Cc1ccc(N=C2NC(=O)CS2)c(C)c1,-15%,5%,0%,-3,-2%
COc1cccc(CSc2nc3n(n2)C(CC(C)C)C(C(=O)Nc2ccccc2C)=C(C)N3)c1 (stereo not given),-8%,·,·,·,·
